# Experimental data: PubChem BioAssay AID2796 (The Scripps Research Institute Molecular Screening Center, 2010)
# Screen size: about 320,000 compounds; about 8,000 (2.5%) were called active. Rule as the data show it: active = activation above about 47%; inactive = the rest. For the sample, actives were picked, then their nearest neighbours and some compounds at random.
# Biological target: Aryl hydrocarbon receptor (Homo sapiens) (UniProt P35869)
# Assay: AHR activators, primary screen, cell-based, luminescence, luciferase reporter, human (AID 2796);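 also: 0% = vehicle wells and 100% = reference agonist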
# Settings: AHR-responsive luciferase reporter cells, at 5 µM, hits give high values
# Sequence of Aryl hydrocarbon receptor (Homo sapiens) (P35869 whole entry, looked up): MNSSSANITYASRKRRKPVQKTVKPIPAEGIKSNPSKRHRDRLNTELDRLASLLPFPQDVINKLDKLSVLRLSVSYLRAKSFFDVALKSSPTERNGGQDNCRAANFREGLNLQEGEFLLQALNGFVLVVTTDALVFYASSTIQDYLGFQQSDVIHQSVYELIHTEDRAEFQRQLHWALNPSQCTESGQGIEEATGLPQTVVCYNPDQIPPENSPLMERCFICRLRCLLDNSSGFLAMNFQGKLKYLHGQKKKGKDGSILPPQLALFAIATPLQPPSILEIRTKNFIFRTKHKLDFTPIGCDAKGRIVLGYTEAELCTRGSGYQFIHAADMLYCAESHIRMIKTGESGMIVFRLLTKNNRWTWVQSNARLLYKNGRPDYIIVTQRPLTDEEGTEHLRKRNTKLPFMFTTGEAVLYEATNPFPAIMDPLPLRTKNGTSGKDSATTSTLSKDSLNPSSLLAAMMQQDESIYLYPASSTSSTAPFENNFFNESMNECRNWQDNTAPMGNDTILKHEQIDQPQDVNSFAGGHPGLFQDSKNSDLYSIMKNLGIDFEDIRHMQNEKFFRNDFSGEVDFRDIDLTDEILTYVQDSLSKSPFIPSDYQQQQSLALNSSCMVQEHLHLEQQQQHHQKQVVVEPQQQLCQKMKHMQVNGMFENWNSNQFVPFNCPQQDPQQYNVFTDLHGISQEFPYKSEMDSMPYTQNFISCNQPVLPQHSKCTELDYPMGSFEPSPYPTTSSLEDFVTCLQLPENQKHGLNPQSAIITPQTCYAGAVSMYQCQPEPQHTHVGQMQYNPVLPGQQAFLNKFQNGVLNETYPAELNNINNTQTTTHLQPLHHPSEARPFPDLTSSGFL
row,Structure (SMILES),activation
1,CC1CCCCN1C(=O)CCS(=O)(=O)Cc1ccccc1 (configuration not stated),-0.28% (inactive)
2,COc1cccc(NC(=O)NCCN2CCCCC2)c1,2.06% (inactive)
3,CCCNC(=O)N1CCC(c2ccc3c(c2)OCO3)CC1,1.31% (inactive)
4,O=C(COc1ccccc1F)Nc1nc(-c2ccccn2)cs1,12.4% (inactive)
5,Cc1nc2sc(C(=O)c3ccccc3)c(N)c2c2c1CCCC2,85.3% (active)
6,O=c1oc(-c2ccco2)nc2sc3c(c12)CCCCC3,5.12% (inactive)
7,CCc1nc(C)cn1S(=O)(=O)c1cc([N+](=O)[O-])ccc1Cl,-0.55% (inactive)
8,COc1ccccc1NC(=O)CSc1nnc(Cn2nnc(-c3ccccc3)n2)n1-c1ccccc1,-0.61% (inactive)
9,CC1=NN(/C(=N\c2nnc(C)s2)Nc2ccccc2)[C@H](c2ccc(C)cc2)S1,3.18% (inactive)
10,CCN(CC)C(=O)Oc1ccc(Br)cc1C(=O)Nc1ccc(F)c(Cl)c1,86.6% (active)
11,CC(Sc1sc(=S)sc1SC(C)C(=O)O)C(=O)O (configuration not stated),4.16% (inactive)
12,O=C(Nc1ccncc1)c1cc(-c2ccccn2)nc2ccc(Br)cc12,4.97% (inactive)
13,CCN(c1ccccc1)S(=O)(=O)c1ccc(C(=O)Nc2ccccc2OC)cc1,1.62% (inactive)
14,CC(=O)NCCc1nc2cc(NC(=O)c3ccccc3)ccc2n1C,5.94% (inactive)
15,COCCNC(=S)N/N=C/c1c(C)[nH]c2ccccc12,47.6% (active)
16,Cc1cc(NS(=O)(=O)c2ccc(NC(=S)NC(=O)c3ccc(F)cc3Cl)cc2)no1,17.3% (inactive)
17,Cn1c(/C(C#N)=C2/CCCCCN2)nc2ccccc21,67.6% (active)
18,COc1ccc(CCOC2OC(CO)C(OC(=O)/C=C/c3ccc(O)c(OC)c3)C(O[C@H]3O[C@@H](C)[C@H](O)[C@@H](O)[C@H]3O)C2O)cc1O (some centres not stated),1.88% (inactive)
19,O=C(COC(=O)c1ccco1)Nc1ccc(Cl)cn1,10.9% (inactive)
20,O=C(CCC(=O)NNc1nc2ccccc2c2nc(-c3ccccc3)nn12)NCCCN1CCCC1=O,55.5% (active)
21,Brc1ccc(-c2csc(N/N=C/c3cccnc3)n2)cc1,-4.57% (inactive)

row,Structure (SMILES),activation
1,Cc1cc(C)c(NC(=O)CN2CCOCCOCCOCCOCC2)c(C)c1,0.35% (inactive)
2,C=CCNC(=S)NNC(=O)c1cc(Cl)ccc1OC,52.7% (active)
3,Fc1ccc(Nc2nnns2)cc1,-0.19% (inactive)
4,Cn1cc(Cl)c(C(=O)NNC(=S)Nc2cccc(Cl)c2)n1,125% (active)
5,CCN1CN(Cc2ccccc2)CNC1=S,2.74% (inactive)
6,COc1ccc(CCNc2nc(-c3cccc(NC(C)=O)c3)cs2)cc1OC,59% (active)
7,Cc1cccc(-c2nc3ccccc3c(=O)n2NC(=O)Cc2ccc(Cl)cc2)c1,-0.38% (inactive)
8,Cc1nn(Cc2ccc(Cl)cc2)c(Cl)c1/C=N/NC(=O)c1cccnc1,96.6% (active)
9,Cc1ccc(C(=O)N(CC(=O)NC2CCCC2)c2ccc(F)cc2)s1,2.22% (inactive)
10,COc1ccc(CCNc2cc(C)nc3c(-c4ccc(Cl)cc4)c(C)nn23)cc1OC,31.2% (inactive)
11,O=S(=O)(O)Oc1c[nH]c2ccccc12,66.7% (active)
12,O=C(Nc1ccccc1Cl)c1ccccc1S(=O)(=O)c1ccccc1[N+](=O)[O-],2.48% (inactive)
13,Cc1nn(-c2ccccc2)nc1C(=O)OCC(=O)N1CCCCC1C (configuration not stated),4.35% (inactive)
14,CC(C)(C)C(=O)OCc1nc(-c2ccc(O)c(O)c2)cs1,4.13% (inactive)
15,CCCCn1nc(C(=O)Nc2cccc(C(=O)NC3CC3)c2)c2ccccc2c1=O,-0.03% (inactive)
16,CCn1c(=O)c(C(=O)NCc2ccc3c(c2)OCO3)c(O)c2ccccc21,1.55% (inactive)
17,Nc1nnn(CC(=O)N/N=C/c2ccccc2)n1,0.68% (inactive)
18,NC(=O)C1(N2CCCCC2)CCN(C(=O)c2ccc(C#Cc3ccccc3)o2)CC1,0.68% (inactive)
19,O=C(NCc1cccnc1)C(=O)Nc1nc(-c2ccccc2)cs1,8.85% (inactive)
20,Cc1cc(=O)oc2cc(OCC(=O)Nc3nnc(C4CC4)s3)ccc12,9.3% (inactive)
21,Cc1ccc2nc(-c3ccc(NC(=O)c4cccnc4)cc3)oc2c1,-9.23% (inactive)

row,Structure (SMILES),activation
1,COc1ccc(CCNC(=O)CCNS(=O)(=O)c2cc(Br)cnc2N)cc1OC,-0.76% (inactive)
2,N/C(=N\OS(=O)(=O)c1cccc([N+](=O)[O-])c1)c1ccncc1,0.65% (inactive)
3,O=C(O)CCN1C(=O)CC2(CCCCC2)C1=O,-1.21% (inactive)
4,O=C(CCc1ccccc1)Nc1ncc([N+](=O)[O-])s1,6.21% (inactive)
5,O=C(CN1C(=O)NC2(CCCCCCC2)C1=O)NCc1ccc(F)cc1,2.09% (inactive)
6,O=C(COc1ccc(-c2ccccc2)cc1)NN=C1CCCC1,52.1% (active)
7,[O-][N+]12CCCCC1CCCC2CO (configuration not stated),-0.51% (inactive)
8,Cn1cccc1/C=N/NC(=O)CNc1cccc2ccccc12,5.35% (inactive)
9,COc1ccc([N+](=O)[O-])cc1-c1nc2ccccc2nc1-c1ccccc1,3.27% (inactive)
10,O=C(CCC(=O)N/N=C/c1ccc(Br)o1)N/N=C/c1ccc(Br)o1,4.48% (inactive)
11,COc1ccccc1-c1cnn2c(N3CCOCC3)cc(C)nc12,34.4% (inactive)
12,C[N+](C)(CCCCCC[N+](C)(C)CCCN1C(=O)c2cccc3cccc(c23)C1=O)CCCN1C(=O)c2cccc3cccc(c23)C1=O,4.39% (inactive)
13,COc1ccccc1/C=C/C(=O)NC(=S)N1CCOCC1,43% (inactive)
14,COc1ccc(-c2[nH]nc(-c3ccccc3)c2-c2nc3ccccc3[nH]2)cc1,4.79% (inactive)
15,COc1ccc(C(=O)Nc2ncc3c(n2)-c2ccccc2CC3)cc1,103% (active)
16,Cc1cs/c(=N\N=C\c2ccc(O)cc2)n1Cc1ccco1,59.4% (active)
17,CNC(=O)c1c(NC(NC(=O)c2ccco2)C(=O)c2ccc(Cl)cc2)sc2c1CCCC2 (configuration not stated),1.8% (inactive)
18,O=C(NN=Cc1ccc(N2CCOCC2)cc1)c1cc2ccccc2cc1O,11.3% (inactive)
19,OCc1n[nH]c(CO)n1,-0.81% (inactive)
20,COc1cc([N+](=O)[O-])ccc1NC(=O)CN1CCCC1,4.3% (inactive)
